Assay results: ChEMBL document CHEMBL1961873, “Compounds: GSK PKIS; Assays: Nanosyn kinase panel” (2012)

Tests used:
[1] = molecular target: Sphingosine kinase 1 (Homo sapiens) (UniProt Q9NYA1); conditions: at 1 µM;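 note: mean SPHK1 inhibition value reported from the GSK PKIS kinase panel screen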
[2] = molecular target: T1, Sphingosine kinase 2 (Homo sapiens) (UniProt Q9NRA0); conditions: at 0.1 µM
T1 sequence (whole entry): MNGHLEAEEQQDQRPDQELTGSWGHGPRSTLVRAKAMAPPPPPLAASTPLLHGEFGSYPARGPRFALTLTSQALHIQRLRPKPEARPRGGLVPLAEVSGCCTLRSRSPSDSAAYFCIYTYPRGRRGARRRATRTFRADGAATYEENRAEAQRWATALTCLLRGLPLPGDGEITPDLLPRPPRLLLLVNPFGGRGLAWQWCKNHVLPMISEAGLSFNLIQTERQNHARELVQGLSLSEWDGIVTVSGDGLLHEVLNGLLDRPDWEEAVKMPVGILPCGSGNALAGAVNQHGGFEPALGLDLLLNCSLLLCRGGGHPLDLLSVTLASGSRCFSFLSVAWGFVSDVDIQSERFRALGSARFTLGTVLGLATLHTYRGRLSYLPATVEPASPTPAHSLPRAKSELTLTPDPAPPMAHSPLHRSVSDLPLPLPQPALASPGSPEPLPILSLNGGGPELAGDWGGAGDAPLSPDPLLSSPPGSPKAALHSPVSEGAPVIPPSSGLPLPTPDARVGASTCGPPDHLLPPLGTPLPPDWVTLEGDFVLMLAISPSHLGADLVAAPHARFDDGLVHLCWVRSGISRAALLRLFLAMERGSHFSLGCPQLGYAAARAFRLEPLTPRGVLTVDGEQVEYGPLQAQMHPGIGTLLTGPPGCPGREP

[3] = molecular target: T1, Sphingosine kinase 2 (Homo sapiens); conditions: at 1 µM
[4] = molecular target: Casein kinase II subunit alpha (Homo sapiens) (UniProt P68400); conditions: at 0.1 µM
[5] = molecular target: Casein kinase II subunit alpha (Homo sapiens) (UniProt P68400); conditions: at 1 µM
[6] = molecular target: T2, Inhibitor of nuclear factor kappa-B kinase subunit alpha (Homo sapiens) (UniProt O15111); conditions: at 0.1 µM
T2 sequence (whole entry): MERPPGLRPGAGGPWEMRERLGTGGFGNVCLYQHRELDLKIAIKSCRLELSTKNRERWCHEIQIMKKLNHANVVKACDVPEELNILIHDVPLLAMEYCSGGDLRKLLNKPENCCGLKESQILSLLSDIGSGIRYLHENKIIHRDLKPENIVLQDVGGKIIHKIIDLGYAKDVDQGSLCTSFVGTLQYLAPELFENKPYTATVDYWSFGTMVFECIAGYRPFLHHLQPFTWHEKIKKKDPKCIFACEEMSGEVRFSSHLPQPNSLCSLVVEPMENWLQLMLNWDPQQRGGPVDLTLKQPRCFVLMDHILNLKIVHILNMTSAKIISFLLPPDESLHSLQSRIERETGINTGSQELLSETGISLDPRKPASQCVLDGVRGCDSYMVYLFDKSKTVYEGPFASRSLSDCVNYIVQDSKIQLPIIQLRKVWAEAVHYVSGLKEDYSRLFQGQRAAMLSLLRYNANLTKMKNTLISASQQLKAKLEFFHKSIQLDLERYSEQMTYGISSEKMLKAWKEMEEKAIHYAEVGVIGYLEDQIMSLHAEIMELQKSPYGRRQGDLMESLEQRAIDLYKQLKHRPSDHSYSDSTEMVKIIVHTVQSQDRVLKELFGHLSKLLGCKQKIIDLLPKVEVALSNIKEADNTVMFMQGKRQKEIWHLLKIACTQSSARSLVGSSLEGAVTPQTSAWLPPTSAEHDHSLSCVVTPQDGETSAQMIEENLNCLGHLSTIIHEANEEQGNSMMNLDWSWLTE

[7] = molecular target: T2, Inhibitor of nuclear factor kappa-B kinase subunit alpha (Homo sapiens); conditions: at 1 µM
[8] = molecular target: T3, Inhibitor of nuclear factor kappa-B kinase subunit beta (Homo sapiens) (UniProt O14920); conditions: at 0.1 µM
T3 sequence (whole entry): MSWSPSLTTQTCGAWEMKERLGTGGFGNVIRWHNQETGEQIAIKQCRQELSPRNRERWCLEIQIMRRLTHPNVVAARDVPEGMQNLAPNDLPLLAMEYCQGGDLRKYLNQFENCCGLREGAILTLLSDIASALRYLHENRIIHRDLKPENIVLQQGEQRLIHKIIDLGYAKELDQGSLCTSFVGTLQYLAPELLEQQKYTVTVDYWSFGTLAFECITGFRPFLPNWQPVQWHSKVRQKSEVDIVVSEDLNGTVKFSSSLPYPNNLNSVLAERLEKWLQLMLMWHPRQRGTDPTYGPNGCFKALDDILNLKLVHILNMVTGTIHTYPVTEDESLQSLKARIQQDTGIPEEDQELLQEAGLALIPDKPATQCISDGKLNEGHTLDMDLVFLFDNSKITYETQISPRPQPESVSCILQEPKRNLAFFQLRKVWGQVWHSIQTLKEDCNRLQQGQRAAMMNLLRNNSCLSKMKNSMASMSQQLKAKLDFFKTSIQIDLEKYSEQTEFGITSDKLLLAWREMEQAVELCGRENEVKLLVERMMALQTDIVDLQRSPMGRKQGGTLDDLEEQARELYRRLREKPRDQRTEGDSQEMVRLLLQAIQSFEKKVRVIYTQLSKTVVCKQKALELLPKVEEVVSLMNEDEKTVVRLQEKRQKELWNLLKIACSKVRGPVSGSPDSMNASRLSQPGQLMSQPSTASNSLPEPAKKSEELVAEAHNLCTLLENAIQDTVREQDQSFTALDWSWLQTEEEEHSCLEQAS

[9] = molecular target: T3, Inhibitor of nuclear factor kappa-B kinase subunit beta (Homo sapiens); conditions: at 1 µM
[10] = molecular target: T4, Inhibitor of nuclear factor kappa-B kinase subunit epsilon (Homo sapiens) (UniProt Q14164); conditions: at 0.1 µM
T4 sequence (whole entry): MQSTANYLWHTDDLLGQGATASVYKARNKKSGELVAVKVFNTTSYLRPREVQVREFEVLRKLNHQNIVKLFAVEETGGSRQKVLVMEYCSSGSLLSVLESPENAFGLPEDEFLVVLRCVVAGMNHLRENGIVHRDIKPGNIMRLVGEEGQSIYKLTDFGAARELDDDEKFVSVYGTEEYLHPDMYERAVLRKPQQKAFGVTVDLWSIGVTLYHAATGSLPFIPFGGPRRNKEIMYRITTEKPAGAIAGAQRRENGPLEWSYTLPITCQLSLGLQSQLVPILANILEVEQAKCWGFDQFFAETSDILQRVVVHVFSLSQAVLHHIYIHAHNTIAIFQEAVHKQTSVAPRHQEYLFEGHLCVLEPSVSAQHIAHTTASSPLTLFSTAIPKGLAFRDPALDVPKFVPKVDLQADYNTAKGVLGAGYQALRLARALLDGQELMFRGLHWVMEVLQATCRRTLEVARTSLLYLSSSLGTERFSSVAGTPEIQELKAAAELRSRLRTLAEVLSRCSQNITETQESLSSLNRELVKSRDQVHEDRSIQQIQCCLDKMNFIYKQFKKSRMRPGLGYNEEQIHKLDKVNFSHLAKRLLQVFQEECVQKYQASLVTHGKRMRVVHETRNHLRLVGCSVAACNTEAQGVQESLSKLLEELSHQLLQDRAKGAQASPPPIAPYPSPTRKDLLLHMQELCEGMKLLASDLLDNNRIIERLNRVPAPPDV

[11] = molecular target: T4, Inhibitor of nuclear factor kappa-B kinase subunit epsilon (Homo sapiens); conditions: at 1 µM
[12] = molecular target: T5, Serine/threonine-protein kinase Nek1 (Homo sapiens) (UniProt Q96PY6); conditions: at 0.1 µM
T5 sequence (whole entry): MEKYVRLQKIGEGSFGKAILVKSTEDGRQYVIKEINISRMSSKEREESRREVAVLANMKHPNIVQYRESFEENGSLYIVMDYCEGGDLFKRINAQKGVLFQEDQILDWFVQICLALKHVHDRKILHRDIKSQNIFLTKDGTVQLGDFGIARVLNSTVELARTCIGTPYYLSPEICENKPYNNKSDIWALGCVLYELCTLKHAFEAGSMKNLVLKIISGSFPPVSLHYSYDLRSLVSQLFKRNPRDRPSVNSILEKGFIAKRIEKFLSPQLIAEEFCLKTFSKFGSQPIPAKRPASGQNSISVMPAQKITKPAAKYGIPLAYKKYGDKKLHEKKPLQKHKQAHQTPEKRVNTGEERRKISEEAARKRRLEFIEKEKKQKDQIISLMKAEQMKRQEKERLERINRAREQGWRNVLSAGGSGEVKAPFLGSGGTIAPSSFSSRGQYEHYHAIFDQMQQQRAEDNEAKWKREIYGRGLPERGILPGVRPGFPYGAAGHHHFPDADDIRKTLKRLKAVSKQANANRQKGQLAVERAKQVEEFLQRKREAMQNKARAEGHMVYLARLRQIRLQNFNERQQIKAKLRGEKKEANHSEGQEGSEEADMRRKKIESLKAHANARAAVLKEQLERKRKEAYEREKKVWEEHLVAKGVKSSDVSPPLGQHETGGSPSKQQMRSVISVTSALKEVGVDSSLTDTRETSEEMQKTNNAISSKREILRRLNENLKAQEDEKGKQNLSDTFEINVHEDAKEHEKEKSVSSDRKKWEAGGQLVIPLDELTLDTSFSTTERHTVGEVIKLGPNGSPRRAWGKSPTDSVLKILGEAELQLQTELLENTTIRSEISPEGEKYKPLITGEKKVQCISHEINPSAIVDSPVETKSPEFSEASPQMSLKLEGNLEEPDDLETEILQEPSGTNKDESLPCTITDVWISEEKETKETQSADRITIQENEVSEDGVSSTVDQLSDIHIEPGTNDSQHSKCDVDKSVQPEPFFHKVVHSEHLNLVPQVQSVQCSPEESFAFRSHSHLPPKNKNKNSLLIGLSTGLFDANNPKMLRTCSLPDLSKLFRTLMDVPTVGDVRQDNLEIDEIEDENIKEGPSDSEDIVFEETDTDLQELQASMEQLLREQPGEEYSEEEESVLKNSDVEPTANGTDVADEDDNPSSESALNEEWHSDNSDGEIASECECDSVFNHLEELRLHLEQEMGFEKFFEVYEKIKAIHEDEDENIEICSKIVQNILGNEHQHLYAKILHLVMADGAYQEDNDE

[13] = molecular target: T5, Serine/threonine-protein kinase Nek1 (Homo sapiens); conditions: at 1 µM
[14] = molecular target: T6, Serine/threonine-protein kinase Nek2 (Homo sapiens) (UniProt P51955); conditions: at 0.1 µM
T6 sequence (whole entry): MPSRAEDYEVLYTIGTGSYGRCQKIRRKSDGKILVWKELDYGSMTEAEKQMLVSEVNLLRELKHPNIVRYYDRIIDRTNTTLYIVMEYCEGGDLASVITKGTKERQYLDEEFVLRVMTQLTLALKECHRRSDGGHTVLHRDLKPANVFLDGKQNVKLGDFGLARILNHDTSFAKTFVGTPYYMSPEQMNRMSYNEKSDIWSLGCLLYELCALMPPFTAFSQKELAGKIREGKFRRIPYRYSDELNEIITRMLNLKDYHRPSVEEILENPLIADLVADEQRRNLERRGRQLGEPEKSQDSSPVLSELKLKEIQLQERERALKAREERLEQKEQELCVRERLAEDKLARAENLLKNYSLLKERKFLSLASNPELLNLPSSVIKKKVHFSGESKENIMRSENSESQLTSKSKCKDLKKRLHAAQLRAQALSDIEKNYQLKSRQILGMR

[15] = molecular target: T6, Serine/threonine-protein kinase Nek2 (Homo sapiens); conditions: at 1 µM
[16] = molecular target: Serine/threonine-protein kinase Nek6 (Homo sapiens) (UniProt Q9HC98); conditions: at 0.1 µM
[17] = molecular target: Serine/threonine-protein kinase Nek6 (Homo sapiens) (UniProt Q9HC98); conditions: at 1 µM
[18] = molecular target: Serine/threonine-protein kinase Nek7 (Homo sapiens) (UniProt Q8TDX7); conditions: at 0.1 µM
[19] = molecular target: Serine/threonine-protein kinase Nek7 (Homo sapiens) (UniProt Q8TDX7); conditions: at 1 µM
[20] = molecular target: T7, Serine/threonine-protein kinase Nek9 (Homo sapiens) (UniProt Q8TD19); conditions: at 0.1 µM;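 note: reported value is the mean percent inhibition of NEK9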
T7 sequence (whole entry): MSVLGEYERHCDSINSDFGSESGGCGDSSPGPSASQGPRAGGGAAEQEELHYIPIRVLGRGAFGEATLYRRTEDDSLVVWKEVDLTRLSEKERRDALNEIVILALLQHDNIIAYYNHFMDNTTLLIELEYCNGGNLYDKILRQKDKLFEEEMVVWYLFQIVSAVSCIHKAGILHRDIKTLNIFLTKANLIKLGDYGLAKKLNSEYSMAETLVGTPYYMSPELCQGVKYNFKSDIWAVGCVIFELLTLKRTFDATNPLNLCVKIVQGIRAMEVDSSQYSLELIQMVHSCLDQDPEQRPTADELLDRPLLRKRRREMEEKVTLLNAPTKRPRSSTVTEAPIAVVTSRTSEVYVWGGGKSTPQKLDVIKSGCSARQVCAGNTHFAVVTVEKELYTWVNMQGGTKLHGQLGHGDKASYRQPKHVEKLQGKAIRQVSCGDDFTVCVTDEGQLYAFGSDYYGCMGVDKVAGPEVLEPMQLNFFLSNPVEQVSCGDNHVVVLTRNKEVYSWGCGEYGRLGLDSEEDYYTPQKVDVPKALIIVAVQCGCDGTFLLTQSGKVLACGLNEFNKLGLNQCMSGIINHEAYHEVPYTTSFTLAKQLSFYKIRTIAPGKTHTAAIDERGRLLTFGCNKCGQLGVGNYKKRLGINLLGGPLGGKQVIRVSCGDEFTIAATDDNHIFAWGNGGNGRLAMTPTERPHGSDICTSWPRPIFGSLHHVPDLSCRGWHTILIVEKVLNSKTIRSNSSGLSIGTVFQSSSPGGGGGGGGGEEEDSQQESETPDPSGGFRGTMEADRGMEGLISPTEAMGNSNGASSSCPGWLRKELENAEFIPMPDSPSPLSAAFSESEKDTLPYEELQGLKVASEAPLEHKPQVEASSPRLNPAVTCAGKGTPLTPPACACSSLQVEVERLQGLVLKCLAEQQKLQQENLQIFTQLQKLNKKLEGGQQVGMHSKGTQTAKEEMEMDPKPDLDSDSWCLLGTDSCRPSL

Serine/threonine-protein kinase Nek6 (Homo sapiens), sequence (Q9HC98 whole entry): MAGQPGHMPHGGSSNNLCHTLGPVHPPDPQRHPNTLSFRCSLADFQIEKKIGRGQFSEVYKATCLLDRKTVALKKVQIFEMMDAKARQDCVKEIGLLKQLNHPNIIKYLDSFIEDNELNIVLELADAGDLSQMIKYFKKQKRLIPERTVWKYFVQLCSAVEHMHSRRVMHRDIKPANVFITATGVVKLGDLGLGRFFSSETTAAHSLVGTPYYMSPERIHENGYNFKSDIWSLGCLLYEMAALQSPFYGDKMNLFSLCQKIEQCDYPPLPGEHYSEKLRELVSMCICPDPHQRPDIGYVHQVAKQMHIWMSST
Serine/threonine-protein kinase Nek7 (Homo sapiens), sequence (Q8TDX7 whole entry, looked up): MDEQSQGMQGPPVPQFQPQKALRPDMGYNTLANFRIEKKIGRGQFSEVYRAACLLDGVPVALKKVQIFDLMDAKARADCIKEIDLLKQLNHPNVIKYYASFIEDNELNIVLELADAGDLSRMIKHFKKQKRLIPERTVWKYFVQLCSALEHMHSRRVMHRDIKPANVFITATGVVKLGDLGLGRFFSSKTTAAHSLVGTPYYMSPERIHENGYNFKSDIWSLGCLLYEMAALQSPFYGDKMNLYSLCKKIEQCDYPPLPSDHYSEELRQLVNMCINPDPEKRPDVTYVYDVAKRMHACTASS
Casein kinase II subunit alpha (Homo sapiens), sequence (P68400 whole entry, looked up): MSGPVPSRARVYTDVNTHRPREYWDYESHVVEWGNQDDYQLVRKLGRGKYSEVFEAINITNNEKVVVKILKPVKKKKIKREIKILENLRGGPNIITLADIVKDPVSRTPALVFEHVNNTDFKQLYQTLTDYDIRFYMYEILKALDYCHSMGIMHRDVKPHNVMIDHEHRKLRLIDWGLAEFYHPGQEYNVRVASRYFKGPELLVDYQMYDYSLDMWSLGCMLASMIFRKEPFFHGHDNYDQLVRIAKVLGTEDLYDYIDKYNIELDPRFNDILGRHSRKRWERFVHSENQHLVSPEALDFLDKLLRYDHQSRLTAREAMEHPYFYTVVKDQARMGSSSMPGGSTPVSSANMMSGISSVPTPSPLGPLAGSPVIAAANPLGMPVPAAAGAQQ
Sphingosine kinase 1 (Homo sapiens), sequence (Q9NYA1 whole entry): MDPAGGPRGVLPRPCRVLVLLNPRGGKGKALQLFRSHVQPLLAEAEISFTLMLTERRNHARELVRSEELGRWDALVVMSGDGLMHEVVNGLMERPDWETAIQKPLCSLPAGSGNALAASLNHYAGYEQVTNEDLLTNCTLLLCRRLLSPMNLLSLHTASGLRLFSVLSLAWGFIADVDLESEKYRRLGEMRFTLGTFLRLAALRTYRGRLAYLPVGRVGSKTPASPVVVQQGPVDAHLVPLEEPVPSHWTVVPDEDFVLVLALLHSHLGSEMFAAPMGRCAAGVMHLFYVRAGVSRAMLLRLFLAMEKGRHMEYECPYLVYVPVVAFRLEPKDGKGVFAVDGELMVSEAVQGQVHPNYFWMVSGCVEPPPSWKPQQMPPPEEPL

Structure (SMILES)	inhibition [1] [%]	inhibition [2] [%]	inhibition [3] [%]	inhibition [4] [%]	inhibition [5] [%]	inhibition [6] [%]	inhibition [7] [%]	inhibition [8] [%]	inhibition [9] [%]	inhibition [10] [%]	inhibition [11] [%]	inhibition [12] [%]	inhibition [13] [%]	inhibition [14] [%]	inhibition [15] [%]	inhibition [16] [%]	inhibition [17] [%]	inhibition [18] [%]	inhibition [19] [%]	inhibition [20] [%]
CCCN1CCC=C(c2ccc(Nc3nc(Nc4ccccc4C(N)=O)c4cc[nH]c4n3)c(C)c2)C1	1.28	-1.02	0.04	33.7	72	13.6	16	5.1	8.74	9.65	10.3	3.93	8.78	6.91	7.52	0.8	5.18	4.64	14	7.78
Fc1cccc(COc2ccc(Nc3ncnc4sc(-c5cccs5)cc34)cc2Cl)c1	1.25	-2.31	1.14	-0.4	1.52	3.55	1.01	1.1	0.28	-0.11	3.74	2.04	2.57	2.88	1.85	-0.49	1.79	-0.09	5.03	1.95
